Test results: PubChem BioAssay (NCI)
“And” between values parts separate entries of the source, which are not always exact repeats. Identical values can stand only once. The panel holds about 79,000 compounds, 15% with a hit somewhere; the sample as a whole holds those more often. The source made the active and inactive calls. Cut-off read from the data, not from the text of the source: active = growth inhibition above about 70%; inactive = the rest.

Tests used:
[1] = NCI Yeast Anticancer Drug Screen. Data for the rad52 strain (AID 147);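 note: 0% = growth of vehicle-treated control cultures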; conditions: S. cerevisiae rad52 mutant growth inhibition, hits give high values
How it was run: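 Screen used a yeast mutant impaired in DNA repair. After compound exposure, growth was measured. Values reflect inhibition compared with vehicle-treated cells.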

[2] = NCI Yeast Anticancer Drug Screen. Data for the wt1 strain (AID 149);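 note: 0% = growth of vehicle-treated wt1 cultures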; conditions: S. cerevisiae wt1 strain (SPY 50644) growth inhibition, hits give high values
How it was run: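 Yeast wt1 strain exposed to compounds; growth inhibition measured relative to vehicle-treated controls.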

[3] = NCI Yeast Anticancer Drug Screen. Data for the rad50EPP+ strain (AID 151);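 note: 0% = growth of vehicle-treated control cultures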; conditions: S. cerevisiae rad50 mutant strain, hits give high values
How it was run: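 Exposing the rad50EPP+ strain to each compound, growth was compared with vehicle-only cultures to give inhibition.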

[4] = NCI Yeast Anticancer Drug Screen. Data for the mgt1 strain (AID 153); conditions: S. cerevisiae mgt1 mutant growth inhibition, hits give high values
How it was run: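 Genetically defined yeast (mgt1) treated with compound; inhibition of growth expressed against vehicle-treated controls.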

[5] = NCI Yeast Anticancer Drug Screen. Data for the rad50 strain (AID 155);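 note: 0% = growth of vehicle-only cultures of the same strain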; conditions: S. cerevisiae rad50 strain growth inhibition, hits give high values
How it was run: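 Yeast carrying a defined DNA repair defect were exposed to test compounds, and growth was compared with vehicle-treated controls to give percent inhibition.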

[6] = NCI Yeast Anticancer Drug Screen. Data for the mec2-1 strain (AID 157); conditions: S. cerevisiae mec2-1 strain, hits give high values
How it was run: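 Readout is yeast growth inhibition, normalised to vehicle-treated controls, in the mec2-1 strain exposed to compound.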

[7] = NCI Yeast Anticancer Drug Screen. Data for the rad14 strain (AID 159);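 note: 0% = growth of vehicle-treated control cultures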; conditions: S. cerevisiae rad14 strain growth inhibition, hits give high values
How it was run: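 Yeast cells carrying a defined DNA-repair defect were exposed to compounds, and growth inhibition was calculated relative to vehicle-treated control cultures.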

[8] = NCI Yeast Anticancer Drug Screen. Data for the sgs1 mgt1 strain (AID 161);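 note: 0% = growth of cultures given vehicle only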; conditions: S. cerevisiae sgs1 mgt1 strain, hits give high values
How it was run: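 Yeast cells carrying a defined DNA-repair defect were exposed to test compounds. Growth inhibition was measured relative to vehicle-treated controls.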

[9] = NCI Yeast Anticancer Drug Screen. Data for the CLN2oe strain (AID 163);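 note: 0% = growth of vehicle-only control cultures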; conditions: S. cerevisiae CLN2oe strain, hits give high values
How it was run: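 Values reflect how much compound exposure reduced yeast growth, referenced to vehicle-exposed cells. Assay organism is a strain with a defined genetic change affecting cell-cycle control.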

[10] = NCI Yeast Anticancer Drug Screen. Data for the cln2 rad14 strain (AID 165);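 note: 0% = growth equal to vehicle treated cultures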; conditions: S. cerevisiae cln2 rad14 strain, hits give high values
How it was run: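 Relative to vehicle controls, growth inhibition of compound-treated cln2 rad14 yeast was recorded.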

[11] = NCI Yeast Anticancer Drug Screen. Data for the bub3 strain (AID 167); conditions: S. cerevisiae bub3 mutant strain, hits give high values
How it was run: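 Compounds were applied to a genetically altered yeast strain carrying a cell-cycle control defect. Growth inhibition was scored against vehicle-treated controls.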

[12] = NCI Yeast Anticancer Drug Screen. Data for the wt2 strain (AID 169);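 note: 0% = growth of vehicle-treated yeast cultures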; conditions: S. cerevisiae wt2 strain growth inhibition, hits give high values
How it was run: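 Values express reduction in yeast growth under compound treatment, referenced to vehicle-treated cells.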

[13] = NCI Yeast Anticancer Drug Screen. Data for the mlh1 strain (AID 171);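 note: 0% = growth of vehicle-treated control cultures of the same strain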; conditions: S. cerevisiae mlh1 strain growth inhibition, hits give high values
How it was run: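 Steps: expose the defined-mutant yeast strain to compound; expose a parallel culture to vehicle; measure growth; express compound effect as inhibition relative to the vehicle culture.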

[14] = NCI Yeast Anticancer Drug Screen. Data for the sgs1 strain (AID 173);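 note: 0% = growth of vehicle-only control cultures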; conditions: S. cerevisiae sgs1 mutant, hits give high values
How it was run: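 Treat defined-mutant yeast with compound; measure growth; calculate inhibition relative to vehicle-treated cells.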

[15] = NCI Yeast Anticancer Drug Screen. Data for the mlh1 rad18 strain (AID 175); conditions: S. cerevisiae mlh1 rad18 strain growth inhibition, hits give high values
How it was run: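 Test agents were incubated with a yeast strain of defined genotype (DNA damage repair defect). Inhibition of growth was derived by comparison with vehicle-exposed cultures.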

[16] = NCI Yeast Anticancer Drug Screen. Data for the rad18 strain (AID 177); conditions: S. cerevisiae rad18 mutant growth inhibition, hits give high values
How it was run: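 A genetically defined yeast mutant impaired in DNA damage repair was treated with test compounds, then its growth was measured against cultures receiving vehicle alone.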

[17] = at 5.0 µM (retest, dose inferred, filed as 0.5)
[18] = at 50.0 µM (retest, dose inferred, filed as 5.0)

Measured: growth inhibition

O=S(=O)(O)/C(=C\c1ccccc1)c1ccccc1 (tested in a mixture with another compound)
inactive: [1]; at 1.2 µM -3% | [1]; at 3.7 µM -2% | [1]; at 11.0 µM -6% | [1]; at 33.0 µM -5% | [1]; at 100.0 µM -8% | [2]; at 1.2 µM 1% | [2]; at 3.7 µM 0% | [2]; at 11.0 µM 1% | [2]; at 33.0 µM 0% | [2]; at 100.0 µM -1% | [3]; at 1.2 µM -3% | [3]; at 3.7 µM -2% | [3]; at 11.0 µM -3% | [3]; at 33.0 µM -3% | [3]; at 100.0 µM 3% | [4]; at 1.2 µM 0% | [4]; at 3.7 µM -1% | [4]; at 11.0 µM -1% | [4]; at 33.0 µM -2% | [4]; at 100.0 µM -2% | [5]; at 1.2 µM 0% | [5]; at 3.7 µM -5% | [5]; [17] 15% | [5]; at 11.0 µM 1% | [5]; at 33.0 µM -5% | [5]; [18] 15% | [5]; at 50.0 µM -10.3% and -8% and 14.8% | [5]; at 100.0 µM -4% | [6]; at 1.2 µM -3% | [6]; at 3.7 µM -2% | [6]; [17] 24% | [6]; at 11.0 µM -3% | [6]; at 33.0 µM -2% | [6]; [18] 24% | [6]; at 50.0 µM 2.1% and -4.7% and -21.4% | [6]; at 100.0 µM 10% | [7]; at 1.2 µM 0% | [7]; at 3.7 µM 0% | [7]; at 11.0 µM 2% | [7]; at 33.0 µM -7% | [7]; at 100.0 µM 3% | [8]; [17] 12% | [8]; [18] 3% | [8]; at 50.0 µM -28.2% and -11.8% and -14.2% | [9]; at 1.2 µM -3% | [9]; at 3.7 µM -1% | [9]; at 11.0 µM -5% | [9]; at 33.0 µM -7% | [9]; at 100.0 µM 2% | [10]; [17] 55% | [10]; [18] 23% | [10]; at 50.0 µM 28.4% and 15.9% and 9.35% | [11]; at 1.2 µM -11% | [11]; at 3.7 µM -6% | [11]; at 11.0 µM -30% | [11]; at 33.0 µM 19% | [11]; at 50.0 µM -19.1% and -0.25% and 3.5% | [11]; at 100.0 µM 1% | [12]; at 1.2 µM -2% | [12]; at 3.7 µM 0% | [12]; at 11.0 µM -4% | [12]; at 33.0 µM -2% | [12]; at 100.0 µM -2% | [13]; at 1.2 µM 0% | [13]; at 3.7 µM 2% | [13]; at 11.0 µM 1% | [13]; at 33.0 µM -22% | [13]; at 100.0 µM 10% | [14]; at 1.2 µM 0% | [14]; at 3.7 µM -1% | [14]; at 11.0 µM -2% | [14]; at 33.0 µM -5% | [14]; at 100.0 µM -4% | [15]; [17] 39% | [15]; [18] 4% | [15]; at 50.0 µM 8.8% and -6.15% and -15.1% | [16]; at 1.2 µM -2% | [16]; at 3.7 µM 2% | [16]; at 11.0 µM 5% | [16]; at 33.0 µM -5% | [16]; at 100.0 µM -11%
active: [11]; [17] 97% | [11]; [18] 95%
